Out of some 85,000 compounds screened, about 5,100 (6%) were called active.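 The calls were made as follows: active = viability at or below 40%; inactive = viability above 40%.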 This excerpt belongs to a sample that is enriched for actives.
Assay: H69AR cell viability reduction – human, 86K library, primary screen (AID 598);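 also: multidrug resistant small cell line overexpressing MRP-1 efflux transporter; 100% = mean luminescence of untreated control wells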
Details: H69AR lung tumor viability, ATP luminescence, 72 h; at 10 µM; stronger effect = lower value
With `CCOC(=O)c1c(NC(=O)CSc2nnc(CNc3ccc(C)cc3C)o2)sc(C)c1C` the viability was 92.8% (inactive). With `CCCC(NS(=O)(=O)c1ccc(OC)cc1)C(=O)O` (stereo not given) the viability was 104% (inactive). For `CCN(CC)Cc1cc(C(C)=O)ccc1O`, the viability was 98.5% (inactive). For `CCC(C(=O)NCc1ccc(OC)cc1)n1nc(C)n2c(cc3occc32)c1=O` (stereo not given), the viability was 80.3% (inactive). In the case of `O=C(N/N=C\c1cccc(Br)c1)c1ccccc1-n1cccc1`, the viability was 93.7% (inactive). With `Cc1nnc(SC(C)C(=O)Nc2ccc(S(=O)(=O)NC3CCCCC3)cc2)s1` (stereo not given) the viability was 90.2% (inactive). In the case of `CCCCC(C(=O)OCC(=O)c1ccc(OC)cc1)N1C(=O)c2ccccc2C1=O` (stereo not given), the viability was 95% (inactive). For `Cc1c(Nc2nc3ccccc3nc2NS(=O)(=O)c2cccs2)c(=O)n(-c2ccccc2)n1C`, the viability was 85.5% (inactive). In the case of `COCCNC(=O)Cn1cc(C(=O)c2cccs2)c2ccccc21`, the viability was 88.3% (inactive). In the case of `COC(=O)c1ccc(N(CC(=O)NC2CCCC2)C(=O)CNC(=O)c2ccco2)cc1`, the viability was 94.9% (inactive). With `COc1ccc(OC)c(-n2nnnc2SCC(=O)Nc2cc(C)ccc2OC)c1` the viability was 75.6% (inactive). In the case of `CC(C)(C)c1ccc(C(=O)NCCC(=O)NCc2ccco2)cc1`, the viability was 87.7% (inactive). For `CCCn1c(C(O)c2cc(OC)ccc2OC)nc2ccccc21` (stereo not given), the viability was 95.3% (inactive). With `COC(=O)C(NC(C)=O)(Nc1nc2c(s1)CCCC2)C(F)(F)F` (stereo not given) the viability was 91.5% (inactive). With `CCOc1ccc(CN(Cc2ccco2)S(=O)(=O)c2ccc(-n3cnnn3)c(OC)c2)cc1` the viability was 66.6% (inactive). With `COCCn1c(C)cc(C2=NNC(=Nc3ccc(F)cc3)SC2)c1C` the viability was 88.2% (inactive). In the case of `Cc1cc(C)n(C(=O)CCNC(=O)c2ccccc2Cl)n1`, the viability was 104% (inactive). For `O=C(c1ccco1)N1CCN(C(=O)C2CCCN(S(=O)(=O)c3cccc4nsnc34)C2)CC1` (stereo not given), the viability was 91.1% (inactive). With `NNC(=O)C1CCCn2c1nc1sc3c(c1c2=O)CCCC3` (stereo not given) the viability was 91.5% (inactive). In the case of `N#CC1=C(SCc2ccc(C#N)cc2)N=C(N)C(c2nc(-c3ccccc3)cs2)C12CCCCC2` (stereo not given), the viability was 56.8% (inactive). In the case of `CC1CCN(C(=O)CN(c2ccc(Oc3ccccc3)cc2)S(C)(=O)=O)CC1`, the viability was 85% (inactive). With `CC1CCc2c(nc3ncnn3c2Nc2ccc(OC(F)(F)F)cc2)C1` (stereo not given) the viability was 69.4% (inactive). For `OC(COc1cccc(OCC(O)CN2CCCC2)c1)CN1CCCC1` (stereo not given), the viability was 99.3% (inactive). For `C=C(C)COc1ccc(-c2n[nH]c(C)c2-c2ccccc2)c(O)c1`, the viability was 95.5% (inactive). With `CCn1c(SCC(=O)Nc2nc(C)cs2)nnc1C(C)NC(=O)c1ccccc1` (stereo not given) the viability was 88.1% (inactive). For `O=C(O)c1ccc(COCC(F)(F)F)cc1`, the viability was 98.2% (inactive). For `O=C(NCc1ccco1)c1nc(-c2ccccc2)n(-c2ccccc2)n1`, the viability was 75% (inactive). In the case of `CC1CCCC(C)N1CCCNC(=O)c1cc2c(=O)n(C)c3ccccc3c2n1C` (stereo not given), the viability was 69.1% (inactive). With `Cc1[nH]n(-c2ccc([N+](=O)[O-])cc2)c(=O)c1C=NCCN1CCN(C(=O)c2ccccc2F)CC1` the viability was 39.4% (active). For `Cn1c(=O)c2c(nc(N3CCCCCC3)n2CC(=O)c2ccc(Br)cc2)n(C)c1=O`, the viability was 46.8% (inactive). For `CC(C)(C)c1cc(=O)n2c(nc3ccccc32)[nH]1`, the viability was 75.5% (inactive). With `Cc1nn(-c2ccccc2)c2sc(C(=O)N(Cc3ccco3)C(C)C(=O)NC(C)(C)C)cc12` (stereo not given) the viability was 7.03% (active). With `CCOc1cc(N2CCOCC2)c(OCC)cc1NC(=O)COc1cccc2cccnc12` the viability was 21.9% (active). With `Cc1nc2ccc(C(=O)N3CCN(c4ccccc4)CC3)cc2s1` the viability was 91.5% (inactive). In the case of `CC(C)C(OC(=O)c1cccs1)C(=O)NC1CCCCC1` (stereo not given), the viability was 101% (inactive). With `CC(=O)Nc1nonc1-c1nc2ccccc2n1Cc1ccccn1` the viability was 84.4% (inactive). With `COc1cc(OC)cc(-c2cc3nc(C4CCN(C(=O)OC(C)(C)C)CC4)cc(=O)n3[nH]2)c1` the viability was 106% (inactive). With `Cc1nnc(SCC(=O)NCc2ccccc2)s1` the viability was 96.4% (inactive). For `COC(=O)C1=C(Nc2ccc(C)cc2)C=C(C)C(C(=O)OC)C1c1ccc(F)cc1` (stereo not given), the viability was 12.1% (active). With `c1ccc2c(NCC3CCCO3)nc(-c3ccncc3)nc2c1` (stereo not given) the viability was 35.5% (active). With `Cc1[nH]n(-c2cccc(Cl)c2)c(=O)c1-c1ccc(Cl)cc1` the viability was 109% (inactive). For `C=CCN(C(=O)Nc1ccc2oc(C)nc2c1)c1ccccc1`, the viability was 78.7% (inactive). For `Cc1cc(C(F)F)n2nc(C(=O)Nc3ccc(S(=O)(=O)NC45CC6CC(CC(C6)C4)C5)cc3)nc2n1`, the viability was 115% (inactive). With `CC(=O)N1CCN(c2cccc(C)c2C)CC1` the viability was 107% (inactive). In the case of `CCN(CC)S(=O)(=O)c1cccc(C(=O)NCC(=O)OCC(=O)NCc2ccccc2)c1`, the viability was 87.6% (inactive). For `CC1CCC(N2CC(=O)N(Cc3ccc4c(c3)OCO4)C(c3ccc(F)cc3)C2=O)CC1` (stereo not given), the viability was 100% (inactive). With `O=C(CSc1nnc(-c2ccco2)n1-c1ccccc1)NCCc1ccccc1` the viability was 82% (inactive). With `COc1ccc(C(=O)Nc2ccc(S(=O)(=O)NC(C)C)cc2)cc1` the viability was 97.9% (inactive). With `CCC(C)NC(=O)c1ccccc1NC(=O)c1ccccc1N(C)S(C)(=O)=O` (stereo not given) the viability was 108% (inactive). In the case of `O=C(CN1CCN(C(=O)c2ccco2)CC1)Nc1ccc(Cl)c(C(F)(F)F)c1`, the viability was 19.9% (active). For `O=C(OCc1nnc(-c2ccccc2)o1)c1ccc2c(c1)C(=O)N(CCc1ccccc1)C2=O`, the viability was 33.8% (active). For `O=C(Nc1ccc(Sc2ccc(Br)cc2)cc1)c1ccco1`, the viability was 54.3% (inactive). With `COc1ccc(C2=CC(c3cccc(OC)c3)n3nnnc3N2)cc1` (stereo not given) the viability was 11.4% (active). For `O=C(COc1ccc(Cl)cc1)NCCSc1ccccc1`, the viability was 95.3% (inactive). In the case of `COC(=O)c1sc(=S)n(-c2ccc(Cl)cc2)c1C`, the viability was 90% (inactive). In the case of `COc1ccc(-n2c(C)csc2=S)cc1`, the viability was 86.6% (inactive). With `Cc1ccc(CN2CCN(/N=C/c3ccco3)CC2)c(C)c1` the viability was 106% (inactive). For `COC(=O)c1c(NC(=O)CSc2nncs2)sc2c1CCCCC2`, the viability was 50.8% (inactive). For `CC(C)Cn1cnc2c1c(=O)n(CC(O)c1ccccc1)c(=O)n2CC(C)C` (stereo not given), the viability was 28% (active). For `CCOc1ccc(C2C(C(=O)O)c3ccccc3C(=O)N2CCN2CCOCC2)cc1` (stereo not given), the viability was 85.1% (inactive). In the case of `CC1(C)Cc2c(C#N)c(SCc3nc4ccccc4[nH]3)nc(N3CCOCC3)c2CO1`, the viability was 37.1% (active). For `COc1ccc(C2C(C(=O)N3CCN(c4ccc(OC)cc4)CC3)c3ccccc3C(=O)N2C)cc1` (stereo not given), the viability was 32.2% (active). For `Cc1cc(C)c2[nH]c(=O)c(C(c3nnnn3Cc3ccc4c(c3)OCO4)N3CCCC3)cc2c1` (stereo not given), the viability was 68.1% (inactive). For `COc1ccc(S(=O)(=O)Nc2ccc3oc(C)c(C(C)=O)c3c2)cc1`, the viability was 18.7% (active). For `Cc1nnc(OCC(=O)NCCC2=CCCCC2)c2ccccc12`, the viability was 101% (inactive).

— PubChem BioAssay AID598 (SRMLSC, 2007)
